Measured values published in PubChem BioAssay (Tox21).
Results filed as inconclusive are left out. The source made the active and inactive calls. Unless noted, calls follow the shape of the dose curve; as a rule, active = well fitted curve in the direction sought with a large enough effect in the repeat runs; inconclusive = weak or mixed curves; inactive = no such curve, though single readings can be large; an effect the other way counts as inactive or inconclusive.

Legend:
[1] = biological target: Thyrotropin-releasing hormone receptor (Homo sapiens) (UniProt P34981); test: qHTS assay to identify small molecule agonists of the thyrotropin-releasing hormone receptor (TRHR) signaling pathway (AID 1346891; calls by dose curve;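 also: HEK293 cells expressing TRHR with calcium dye readout; series mostly up to about 58 µM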)
Sequence of Thyrotropin-releasing hormone receptor (Homo sapiens) (P34981 whole entry, looked up): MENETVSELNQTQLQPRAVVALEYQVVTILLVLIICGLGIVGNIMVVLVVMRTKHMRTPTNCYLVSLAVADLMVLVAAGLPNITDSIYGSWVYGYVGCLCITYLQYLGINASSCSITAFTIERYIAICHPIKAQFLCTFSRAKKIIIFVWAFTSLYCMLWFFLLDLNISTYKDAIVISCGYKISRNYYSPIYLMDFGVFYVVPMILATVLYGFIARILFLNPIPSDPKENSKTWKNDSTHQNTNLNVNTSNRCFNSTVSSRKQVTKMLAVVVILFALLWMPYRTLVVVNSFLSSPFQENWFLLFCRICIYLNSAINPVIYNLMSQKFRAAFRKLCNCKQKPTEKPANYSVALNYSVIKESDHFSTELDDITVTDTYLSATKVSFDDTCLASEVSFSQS
Outline: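 HEK293/TRHR cells, 1500 per well, 18 h 37 °C; Ca dye 2 h 37 °C; pin-tool compound addition (agonist mode); kinetic fluorescence 3 min, 1 s reads; 15 concentrations, triplicate.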

[2] = Human pregnane X receptor (PXR) small molecule agonists, qHTS cell viability counter screen (AID 1346977); also: nearly all actives have a fitted effect of over 50% in size
Outline: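 Fluorescence read-out (CellTiter-Fluor) of viability in PXR-Luc HepG2 cells, multiplexed with the luciferase agonist read. Compounds in DMSO added after 5hr plating; 24hr total exposure at 37C, 5% CO2.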

[3] = Caspase-3/7 induction in HepG2 cells by small molecules, qHTS assay (AID 1346978); also: nearly all actives have a fitted effect of over 15% in size
Outline: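 Caspase-3/7 induction was measured by Caspase-Glo 3/7 luminescence (30 min, room temperature) after a 17 hr compound exposure of wild-type HepG2 cells seeded at 2,000 per well and pre-incubated 5 hr.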

[4] = Caspase-3/7 induction in CHO-K1 cells by small molecules, qHTS cell viability counter screen (AID 1346979); also: nearly all actives have a fitted effect of over 35% in size
Outline: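 CHO-K1 wt, 1,500 cells/well; 5hr pre-incubation 37C/5% CO2; compound pin transfer (DMSO); 16hr exposure; CellTiter-Fluor added, 1hr, fluorescence read.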

[5] = Caspase-3/7 induction in CHO-K1 cells by small molecules, qHTS assay (AID 1346980); also: nearly all actives have a fitted effect of over 15% in size
Outline: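 Luminescent Caspase-Glo 3/7 read (30min, room temperature) quantified apoptosis induction. Cells were wild-type CHO-K1, treated with compound for 17hr at 37 C and 5% CO2.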

[6] = Caspase-3/7 induction in HepG2 cells by small molecules, qHTS cell viability counter screen (AID 1346981); also: series mostly up to about 92 µM; nearly all actives have a fitted effect of over 30% in size
Outline: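 Cell viability is measured as a cytotoxicity counter screen alongside the Caspase-Glo 3/7 readout in identical wells. Wild-type HepG2 cells are treated with test compounds for 16 hr at 37 C before CellTiter-Fluor addition and a 1-hr incubation.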

[7] = biological target: Nuclear receptor subfamily 1 group I member 2 (Homo sapiens) (UniProt O75469); test: Human pregnane X receptor (PXR) small molecule agonists, qHTS assay (AID 1346982); also: nearly all actives have a fitted effect of over 35% in size; also: potency is read from the fitted curve at half-maximal effect
Sequence of Nuclear receptor subfamily 1 group I member 2 (Homo sapiens) (O75469 whole entry, looked up): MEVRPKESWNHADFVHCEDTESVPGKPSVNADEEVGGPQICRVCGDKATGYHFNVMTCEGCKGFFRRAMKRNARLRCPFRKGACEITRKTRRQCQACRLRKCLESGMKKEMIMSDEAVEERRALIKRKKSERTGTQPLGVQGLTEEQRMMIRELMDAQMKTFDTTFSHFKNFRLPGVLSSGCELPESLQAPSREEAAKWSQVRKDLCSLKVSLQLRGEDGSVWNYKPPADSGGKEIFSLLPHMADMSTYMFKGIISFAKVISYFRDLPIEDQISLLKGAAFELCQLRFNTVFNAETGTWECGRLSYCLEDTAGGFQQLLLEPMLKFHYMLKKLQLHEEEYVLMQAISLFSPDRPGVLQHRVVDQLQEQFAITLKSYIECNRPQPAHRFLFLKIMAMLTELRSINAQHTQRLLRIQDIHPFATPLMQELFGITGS
Outline: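 Cells: HepG2 stably carrying PXR-Luc. Medium held 5% charcoal-stripped FBS. Compounds in DMSO added after 5 hr plating, incubated 24 hr, then luminescence quantified with ONE-Glo.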

[8] = biological target: Nuclear receptor subfamily 1 group I member 2 (Rattus norvegicus) (UniProt Q9R1A7); test: Rat pregnane X receptor (rPXR) activation by small molecules, qHTS assay (AID 1346983); conditions: rPXR luciferase reporter cells, One-Glo luminescence, 24 h; max activation: stronger effect = higher value; also: nearly all actives have a fitted effect of over 20% in size; also: potency is read from the fitted curve at half-maximal effect
Sequence of Nuclear receptor subfamily 1 group I member 2 (Rattus norvegicus) (Q9R1A7 whole entry, looked up): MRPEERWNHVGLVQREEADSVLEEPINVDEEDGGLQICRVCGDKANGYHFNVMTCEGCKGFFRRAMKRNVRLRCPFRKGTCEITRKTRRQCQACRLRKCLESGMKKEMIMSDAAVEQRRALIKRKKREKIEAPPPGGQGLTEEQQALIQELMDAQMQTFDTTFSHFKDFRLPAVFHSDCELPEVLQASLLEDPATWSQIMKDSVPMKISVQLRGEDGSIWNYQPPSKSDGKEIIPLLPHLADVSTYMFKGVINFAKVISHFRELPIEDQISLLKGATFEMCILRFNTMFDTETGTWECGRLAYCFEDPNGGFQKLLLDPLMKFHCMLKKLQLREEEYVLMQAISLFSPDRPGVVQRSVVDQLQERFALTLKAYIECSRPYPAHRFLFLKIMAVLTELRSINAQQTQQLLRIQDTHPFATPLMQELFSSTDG
Outline: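 Luminescent readout (One-Glo luciferase, 30 min room temperature) followed 24 hr compound treatment at 37 C of rPXR cells plated 2,000 per well and preincubated 5hr; qHTS format with compounds delivered in DMSO.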

[9] = biological target: Nuclear receptor subfamily 1 group I member 2 (Homo sapiens) (UniProt O75469); test: Human pregnane X receptor (PXR) activation by small molecules, qHTS assay (AID 1346985); also: nearly all actives have a fitted effect of over 40% in size; also: potency is read from the fitted curve at half-maximal effect
Outline: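 DPX-2 cells (HepG2 co-transfected with a PXR response element and a CYP3A4-promoter luciferase construct) were seeded at 2,000 per well, rested 5 hr at 37C, then exposed to DMSO-dissolved compounds for 24 hr. Activation was read as luciferase luminescence.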

[10] = biological target: Nuclear receptor subfamily 1 group I member 2 (Homo sapiens) (UniProt O75469); test: CYP3A4 induction through human pregnane X receptor (PXR) by small molecules, qHTS assay (AID 1346984); also: nearly all actives have a fitted effect of over 40% in size; also: potency is read from the fitted curve at half-maximal effect
Outline: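 Quantitative HTS in DPX-2 cells, i.e. HepG2 transfected with PXR response element and CYP3A4-promoter luciferase. Compounds in DMSO incubated 24hr at 37C; then P450-Glo CYP3A4 substrate, 3uM final, 3hr; One-Glo luminescence.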
% is scaled to controls: 0 for no effect and ±100 for the full control effect.

CCn1cc(C(=O)O)c(=O)c2cc(F)c(N3CCN(C)CC3)cc21
inactive: activation [1] 0.129% [at 11.8 µM] | activity change, negative = cytotoxicity [2] 4.23% [at 19 µM] | caspase activation [3] -0.273% [at 19 µM] | activity change, negative = cytotoxicity [4] 6.37% [at 19 µM] | caspase-3/7 activation [5] 0.47% [at 19 µM] | activity change, negative = cytotoxicity [6] 0.0199% [at 19 µM] | activation [7] -5.92% [at 19 µM] | max activation [8] -0.517% | Potency [9]

CCN(CC)C(=O)c1ccc(O)c(OC)c1
inactive: outcome [1] | Potency [2] | outcome [3] | Potency [4] | outcome [5] | outcome [6] | Potency [7] | max activation [8] -5.72% | Potency [10] | Potency [9]

CCC(C(=O)NC(N)=O)c1ccccc1 (centres undefined)
inactive: outcome [1] | Potency [2] | outcome [3] | Potency [4] | outcome [5] | outcome [6] | max activation [8] -2.91% | Potency [10] | Potency [9]

O=C(O)/C=C/c1ccc(Cn2ccnc2)cc1
inactive: outcome [1] | Potency [2] | outcome [3] | Potency [4] | outcome [5] | outcome [6] | max activation [8] -1.1%

CCCC(=O)O[C@]1(C(=O)CCl)[C@@H](C)C[C@H]2[C@@H]3CCC4=CC(=O)C=C[C@]4(C)[C@@]3(F)C(=O)C[C@@]21C
inactive: outcome [1] | Potency [2] | outcome [3] | outcome [5] | outcome [6]
active: Potency [7] 2110 nM | Potency [8] 1000 nM | Potency [10] 631 nM | Potency [9] 11200 nM

O=C(O)c1ccc[n+]([O-])c1
inactive: outcome [1] | Potency [2] | outcome [3] | Potency [4] | outcome [5] | max activation [8] -2.52% | Potency [10] | Potency [9]

CCc1cc(S(=O)(=O)O)c2cc(C(C)C)cccc1-2
inactive: outcome [1] | Potency [2] | Potency [4] | outcome [5] | outcome [6]

CCN1CCCC1CNC(=O)c1cc(S(N)(=O)=O)ccc1OC (centres undefined)
inactive: outcome [1] | Potency [2] | outcome [3] | outcome [5] | outcome [6]

CC(C)(C)N(CCO)CCO
inactive: outcome [1] | Potency [2] | Potency [4] | outcome [5] | outcome [6]

O=c1[nH]c2ccccc2c(=O)n1CCCl
inactive: outcome [1] | Potency [2] | Potency [4] | outcome [5] | outcome [6] | Potency [7]

O=[N+]([O-])c1ccc(CCO)cc1
inactive: outcome [1] | Potency [2] | outcome [3] | Potency [4] | outcome [5] | Potency [7]
